Results filed as inconclusive are left out. Active and inactive are the calls of the source. Calls follow the shape of the dose curve; as a rule, active = well fitted inhibition curve with a large enough effect; inconclusive = small, poorly fitted or top-dose-only effect; inactive = no such curve, though single readings can be large or run the other way.
Target: Luciferin 4-monooxygenase (Photinus pyralis) (UniProt P08659)
Assay: FLuc inhibitory activity for the follow-up compounds in a biochemical assay with Km concentrations of substrate
Details: purified FLuc, Km substrates, luminescence; series mostly up to 57.5 µM
Text: NCGC Assay Overview: Firefly (Photinus pyralis) luciferase is one of the most commonly used transcriptional reporters. It is considered one of the more dynamically responsive reporters - that is, responsive to changes in reporter transcription - as it requires no post-translational modifications and is enzymatically active directly after protein synthesis (Wood, 1998). With no endogenous expression in mammalian cells and without the requirement of external excitation, it offers very little background signal, thus generally providing excellent signal to background for most assays. Previous profiling work to determine the prevalence of compounds that affect FLuc enzymatic activity (PubChem AID 411) identified that ~3% of the MLSMR library (then at ~72K) inhibited FLuc. […] Of the compounds identified in this profile that inhibited FLuc, 151 compounds were selected for further analysis, in an effort to better understand their mode of inhibiting FLuc. The assay described here confirms the FLuc inhibitory activity of the 151 compounds.
NCGC Assay Protocol Summary: Reagents: 50mM Tris acetate, pH 7.5; 10mM Mg acetate; 10uM D-luciferin (Sigma #L9504); 10uM ATP; 0.01% Tween-20; 0.05% BSA; 10nM P. pyralis luciferase (Sigma #L9506) Control compounds used were two known firefly luciferase inhibitors (3-(5-(3-chlorophenyl)-1,2,4-oxadiazol-3-yl)benzoic acid and 5-(2-fluorophenyl)-3-phenyl-1,2,4-oxadiazole), and DMSO. Three microliters containing firefly luciferase substrates in buffer (final concentrations: 50mM Tris acetate, pH 7.5, 10mM Mg acetate, 0.01% Tween-20, 0.05% BSA, 10uM D-luciferin, and 10uM ATP) are dispensed into each well of a Greiner white, solid-bottom 1536-well format plate using a flying reagent dispenser (FRD). These assay plates were then treated with 23nL of compound or DMSO using a Kalypsys pin tool, which allows for delivery of a 12-point intraplate titration of each compound to the assay plate (quantitative HTS), with a final compound concentrations ranging from approximately ~60uM to 0.3nM. One microliter of firefly luciferase in 500mM Tris-acetate buffer was then delivered by FRD to each well for a final enzyme concentration of 10nM. Luciferase activity was then measured using a ViewLux CCD imager (PerkinElmer), with an average exposure time of 2-30 seconds (2X binning, medium/high gain).

Chain of Luciferin 4-monooxygenase (Photinus pyralis) (P08659 whole entry, looked up): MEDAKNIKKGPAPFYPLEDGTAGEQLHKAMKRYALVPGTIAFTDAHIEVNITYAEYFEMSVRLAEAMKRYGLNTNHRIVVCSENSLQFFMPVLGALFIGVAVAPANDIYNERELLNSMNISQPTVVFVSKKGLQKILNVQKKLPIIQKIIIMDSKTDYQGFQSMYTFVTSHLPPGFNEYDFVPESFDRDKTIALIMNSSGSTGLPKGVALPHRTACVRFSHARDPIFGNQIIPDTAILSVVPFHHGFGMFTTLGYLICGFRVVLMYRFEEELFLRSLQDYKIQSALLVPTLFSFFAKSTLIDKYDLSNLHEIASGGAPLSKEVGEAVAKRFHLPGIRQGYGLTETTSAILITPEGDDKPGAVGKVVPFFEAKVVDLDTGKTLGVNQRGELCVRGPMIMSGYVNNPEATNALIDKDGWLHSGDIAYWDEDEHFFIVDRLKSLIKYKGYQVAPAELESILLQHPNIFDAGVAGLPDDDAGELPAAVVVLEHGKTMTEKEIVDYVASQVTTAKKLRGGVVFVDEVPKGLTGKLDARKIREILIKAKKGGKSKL

Potency, active:
O=C(O)c1ccc(NC(=O)c2cccc(NC(=O)c3cccs3)c2)cc1 9.19 µM, COc1ccc2nc(NC(=O)c3ccco3)sc2c1 1.03 µM, CC(C)(C)C(=O)Nc1ccc(-c2nc3ccccc3s2)cc1 0.0116 µM, CCCC(=O)Nc1nc2ccc(OCC)cc2s1 13 µM, Nc1ccccc1-c1nc2ccccc2s1 8.19 µM, COc1ccc(C(=O)Nc2cccc(C(=O)O)c2)cc1S(=O)(=O)N1CCCC1 5.17 µM, CN(C)S(=O)(=O)c1ccc(C(=O)Nc2cccc(C(=O)O)c2)cc1 10.3 µM, Cc1c(C)c2ccc(OCC(=O)Nc3ccccn3)c(C)c2oc1=O 0.0116 µM, Cc1ccc2sc(-c3ccc(NC(=O)c4cc(-n5cnnc5)ccc4Cl)cc3)nc2c1 6.51 µM, Cc1c(NC(=O)c2cc(-n3cnnc3)ccc2Cl)cccc1-c1nc2ccccc2s1 0.58 µM, O=C(Nc1ccccc1C(=O)Nc1ccccc1C(=O)O)c1ccccc1 16.3 µM, COc1ccc2nc(NC(=O)c3ccccc3C(=O)O)sc2c1 18.3 µM, CCOc1ccc(C(=O)Nc2cccc(C(=O)O)c2)cc1Cl 0.058 µM, O=C(Nc1ccccc1C(=O)O)c1cccc(NC(=O)c2ccccc2Br)c1 32.6 µM, Cc1ccc(C(=O)O/N=C(\N)c2ccccn2)cc1 0.0291 µM, Oc1ccc(-c2nc3ccccc3s2)c(O)c1 6.51 µM, CC(C)C(=O)Nc1cccc(C(=O)Nc2ccccc2C(=O)O)c1 5.8 µM, O=C(O)c1cccc(NC(=O)c2ccc(COc3ccc(Cl)cc3)cc2)c1 3.66 µM, CCOc1ccc(C(=O)Nc2ccccc2C(=O)O)cc1 1.46 µM, Cc1c(NS(C)(=O)=O)cccc1-c1nc2ccccc2s1 8.19 µM, O=C(O)c1cccc(NC(=O)c2cccc(S(=O)(=O)N3CCc4ccccc4C3)c2)c1 36.6 µM, O=C(O)c1cccc(NC(=O)c2cccc(S(=O)(=O)N3CCc4ccccc43)c2)c1 23.1 µM, O=C(Nc1cccc(-c2nc3ccccc3s2)c1)C1=COCCO1 18.3 µM, COc1cc(OC)cc(-c2nc3ccccc3s2)c1 6.51 µM, COc1cccc(-c2nc3ccccc3s2)c1 1.3 µM, O=C(O)c1cccc(NC(=O)c2cccc(S(=O)(=O)N3CCCCC3)c2)c1 1.63 µM, c1ccc2sc(-c3ccc4c(c3)OCO4)nc2c1 0.326 µM, CCOc1ccc2nc(NC(=O)c3ccoc3C)sc2c1 0.651 µM

Potency, inactive:
COc1ccc2nc(NC(=O)C3CCN(S(=O)(=O)c4cccnc4)CC3)sc2c1, COc1cc(OC)cc(C(=O)Nc2ccccc2-c2nc3ccccc3s2)c1, COc1ccc(-c2nc3ccccc3s2)cc1NC(=O)c1ccc(F)cc1, O=C(Cc1ccccc1)Nc1ccccc1C(=O)Nc1ccc(C(=O)O)cc1, O=C(Nc1ccccc1-c1nc2ccccc2s1)c1ccc(Br)o1, O=C(Nc1ccccc1C(=O)O)c1cccc(S(=O)(=O)Nc2ccc(Br)cc2)c1, O=C(O)c1ccc(NC(=O)c2cccc(C(=O)Nc3ccc(C(=O)O)cc3)c2)cc1, COc1ccc(C(=O)Nc2ccccc2-c2nc3ccccc3s2)c(OC)c1, COc1ccccc1C(=O)Nc1ccc(C(=O)O)cc1, Cc1ccc(C(=O)Nc2ccc(C(=O)O)cc2)cc1S(=O)(=O)Nc1ccccc1, COc1ccc2nc(NC(=O)c3ccc(S(=O)(=O)N4CCCC(C)C4)cc3)sc2c1 (stereo not given), O=C(Nc1ccc(Cl)cc1-c1nc2ccccc2s1)c1ccco1

Source: PubChem BioAssay AID602357 (National Center for Advancing Translational Sciences (NCATS), 2012)
